Screening data (PubChem BioAssay)
TRb SRC2 PPI: TRbeta-SRC2 interaction inhibition | actives 0.065% (n = 280,000) | Potency, µM (titrated, usually from 106 µM), for inactives: at the highest dose activity change, negative = inhibition, hits mostly inhibitors | TRbeta-SRC2 peptide binding, fluorescence polarization; receptor liganded with 1 µM T3;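 further: plate controls were bound peptide for no effect and peptide without receptor for full effect; nearly all actives have a fitted effect of over 50% in size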
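Assay buffer: 20 mM Tris-HCl, 100 mM NaCl, 10% glycerol, 1 mM EDTA, 0.01% NP-40, 1 mM DTT, 1 uM T3, 5% DMSO; TRb LBD 0.6 uM, Texas Red SRC2 20 nM; FP after 5 hr.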
TexasRed fluor: counter-screen for TRb-SRC2 inhibitors: fluorescence interference; TRb/SRC2 Texas Red total fluorescence interference; Potency, µM (series often up to 106 µM), inactives show at the highest dose fluorescence change, negative = quenching; actives 0.29% (n = 280,000); active means well fitted curve in either direction with a large enough effect; inconclusive means small, poorly fitted or top-dose-only effect
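Flags fluorescent or light-absorbing compounds by total fluorescence, S + 2P, at 555 nm excitation and 632 nm emission. Mixture: 20 nM Texas Red SRC2 peptide, 0.6 uM human TRb LBD, 1 uM T3, 5% DMSO; compound exposure 5 h at ambient temperature.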
VDR inhibitor: vitamin D3 receptor (human) inhibition; Potency, µM, for the others: max response, negative = inhibition, hits mostly inhibitors; AID 504847; VDR-SRC2-3 peptide fluorescence polarization, 2 h; actives 0.93% (n = 400,000)
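VDR–SRC2-3 interaction, FP format. Cmpds 23 nl via pintool, brief spin, 2 h ambient incubation.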
GoLoco inh red: inhibitors of human Gai1-RGS12 GoLoco interaction (red fluorophore); Gai1:RGS12 GoLoco peptide FP, rhodamine, 10 min; Potency, µM (titrated, usually from 61.6 µM), without a hit: top-dose activity, negative = inhibition, usual class: inhibitors; actives 0.44% (n = 230,000); AID 880; active means well fitted inhibition curve with a large enough effect, not every such curve was filed as active; inactive means no such curve, though single readings can be large or run the other way; further: nearly all actives have a fitted effect of over 30% in size
Target sequence (P63096 whole entry, looked up): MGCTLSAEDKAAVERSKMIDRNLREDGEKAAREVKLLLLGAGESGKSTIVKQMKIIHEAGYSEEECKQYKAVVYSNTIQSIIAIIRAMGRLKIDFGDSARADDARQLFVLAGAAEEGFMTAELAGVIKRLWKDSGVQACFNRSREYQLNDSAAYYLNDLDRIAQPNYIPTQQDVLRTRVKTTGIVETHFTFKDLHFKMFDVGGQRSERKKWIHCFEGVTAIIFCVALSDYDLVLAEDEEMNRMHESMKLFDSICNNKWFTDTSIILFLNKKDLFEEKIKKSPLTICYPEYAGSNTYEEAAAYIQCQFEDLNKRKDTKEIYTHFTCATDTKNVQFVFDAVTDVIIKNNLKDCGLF
GCN5L2 inh: blocks human GCN5L2 histone acetyltransferase; Q92830; GCN5L2 HAT assay, ThioGlo1 CoA-SH fluorescence; Potency, µM (series often up to 58.9 µM), inactives show top-dose activity change, negative = inhibition, hits mostly inhibitors; actives 0.21% (n = 390,000)
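Fluorescence readout, Ex340nm/Em540nm: ThioGlo1 (50uM final) reacts with free CoA thiol released as 20nM GCN5L2 acetylates H3(1-25) peptide (75uM) using acetyl-CoA (70uM). Compound and enzyme sat 15 min beforehand; 20 min room-temperature reaction.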
Starred values were filed as active, the others as inactive; ? = inconclusive; · = not tested or not shown; [ ] = remark or other dose. Hits are enriched below; roughly 1.2% of the tested compounds scored in any of these assays. Unless noted, the call rests on the fitted dose curve; in most records, active means well fitted curve in the direction sought with a large enough effect; inconclusive means small, poorly fitted or top-dose-only effect, or another doubt; inactive means no such curve, though single readings can be large; an effect the other way counts as inactive or inconclusive. Unless noted, on the % scale 0 is the no-effect control and ±100 the full control effect; potency means the concentration at half of the fitted maximal effect.

SMILES	TRb SRC2 PPI	TexasRed fluor	VDR inhibitor	GoLoco inh red	GCN5L2 inh
CN1CCN(C(=S)NC(=O)c2ccc(Br)cc2)CC1	-1.8%	-3.5%	12.9%	1.9%	0.7%
CC(=O)Nc1nc(-c2ccccc2)c(-c2ccccc2)s1	·	·	3.9%	·	·
O=C(Nc1cccnc1)c1cc(-c2ccc(Cl)c(Cl)c2)on1	·	·	-5.6%	·	-11.9%
Cc1ccc(C(=O)NC(Cc2c[nH]c3ccccc23)C(=O)O)cc1 (configuration not stated)	-3.4%	-1.2%	-11.2%	6.4%	0.3%
Oc1ccc(C(c2ccc(O)cc2)C(Cl)(Cl)Cl)cc1	1.5%[201 µM]	-0.6%[201 µM]	·	·	·
Fc1ccc(N=c2ssnc2Cl)c(F)c1	-4.1%	-2.1%	35.5µM*	-11.3%	7.94µM*
COc1ccc(N=Cc2sc3ccccc3c2Cl)cc1	3.8%	2.3%	-6.3%	9.8%	-13.4%
O=C(O)CNC(=O)c1ccccc1O	·	·	·	5.1%[14.2 µM]	·
COc1cc(-c2nnc(-c3cc(OC)c(OC)c(OC)c3)o2)cc(OC)c1OC	-5.1%	-4.7%	4.9%	-1.8%	-11.8%
C[C@H]1/C=C\CC(=O)OC[C@H](C)C(=O)N2CCC[C@@H]2C(=O)OC1	4.7%[11.2 µM]	2.6%[11.2 µM]	·	·	·
COc1cccc(NC2=CC(c3ccc(C(C)C)cc3)N(c3cccc(OC)c3)C2=O)c1 (configuration not stated)	-2.2%	-14.3%	20µM*	·	-11.8%
COc1ccccc1C1=Nn2c(nnc2-c2ccccc2O)SC1	-1.3%	-0.9%	·	·	·
Cc1ccc(-c2csc(N3N=C(c4ccccc4)/C(=C\c4ccc(N(C)C)cc4)C3=O)n2)cc1	?	39.8µM*[quencher]	·	29.4%	-14.3%
O=C(Nc1ncc(Cc2ccccc2)s1)C1CCN(C(=O)c2ccco2)CC1	·	·	-19.0%	·	·
CCOC(=O)c1c(NC(=O)c2ccccc2)sc2c1CCc1ccccc1-2	-1.5%	-0.7%	70.8µM*	-9.9%	-26.3%
C=Cc1c(C)c2cc3nc(cc4[nH]c(cc5nc(cc1[nH]2)C(C)=C5CCC(=O)O)c(CCC(=O)OC)c4C)[C@@]1(C)C3=CC=C(C(=O)OC)[C@H]1C(=O)OC (tested in a mixture with another compound)	-18.3%	5.3%	1.12µM*	4.1%[21.6 µM]	3.8%[21.4 µM]
C/C=C1\CC2C=CC1C2 (configuration not stated)	0.9%	-1.2%	·	4.2%	·
CCOc1cc(C2Nc3ccccc3C(=O)N2Cc2ccco2)ccc1O (configuration not stated)	·	·	-14.1%	·	·
Cc1ccc(CN(Cc2ccco2)C(=O)COc2ccc(C(C)C)cc2)cc1	?	0.0006µM*[quencher]	32.8%	·	-16.9%
CC(C)CSC1=NSC2=NC(=O)/C(=C\c3coc4ccccc4c3=O)C(=N)N12	14.6%	-7.6%	79.4µM*	76.7%	?
O=c1n(Cc2ccc([N+](=O)[O-])cc2)c2ccccc2c2nc(-c3ccccc3)nn12	-21.3%	100µM*[quencher]	10.3%	·	-0.3%
CCCC(C)c1nnc(NC(=O)c2cc(C(=O)OC)cc([N+](=O)[O-])c2)s1 (configuration not stated)	-6.3%	-3.7%	50.1µM*	-20.5%	-21.6%
C=CCSSSCC=C	-0.8%	-0.6%	25.1µM*	1.9%	22.4µM*
CC(C)(C)NC(=O)CN(Cc1ccc2c(c1)OCO2)C(=O)CNS(=O)(=O)c1ccccc1	·	·	-29.3%	·	-1.5%
N#Cc1ccc(N=c2ssnc2Cl)cc1	-3.6%	-3.8%	14.1µM*	-42.6%	10µM*
SMILES	TRb SRC2 PPI	TexasRed fluor	VDR inhibitor	GoLoco inh red	GCN5L2 inh
CC(=O)N1N=C2/C(=C/c3ccccc3)CCCC2C1c1ccccc1 (configuration not stated)	1.9%	-7.8%	70.8µM*	5.5%	-4.8%
Cc1cc(SC#N)cc(C)c1NC(=O)CCl	-3.5%	5.9%	?	-0.7%	-4.1%
CN(C)CCNC(=O)C(c1ccccc1)c1ccccc1	4.7%	-7.2%	-18.7%	-4.6%	-3.4%
COc1c(O)cc2oc(-c3ccc(O)cc3)cc(=O)c2c1O	10.8%	-8.1%	1.4%	-9.4%	-27.7%
CCC1CCCCN1Cc1nc2c(c(=O)n(C)c(=O)n2C)n1Cc1c(F)cccc1Cl (configuration not stated)	·	·	5.6%	·	·
O=C(N/N=C/c1ccc(F)cc1)c1cc(-c2ccco2)nc2ccccc12	2.6%	31.6µM*[quencher]	2.9%	9.2%	?
CCCCCCCC/C=C/CCCCCCCC(=O)NCCOP(=O)(O)O	2.4%	4.0%	28.2µM*	·	7.08µM*
